Assay results published in PubChem BioAssay (NCI).
The panel holds about 79,000 compounds, 15% with a hit somewhere; the sample as a whole holds those more often. Values without a mark were called inactive. Active and inactive are the calls of the source. Rule as the data show it: active = growth inhibition above about 70%; inactive = the rest.

Experiment: NCI Yeast Anticancer Drug Screen. Data for the bub3 strain (AID 167)
Conditions: S. cerevisiae bub3 mutant strain, at 5.0 µM (retest, dose inferred, filed as 0.5), active compounds read high
Outline: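 In this screen, a yeast mutant lacking normal mitotic checkpoint function is challenged with compound. Relative growth versus vehicle gives the inhibition value.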

Structure (SMILES) | growth inhibition
O=C(O)C(SC1=NNC2(C(=O)N1)c1ccccc1-c1ccccc12)SC1=NNC2(C(=O)N1)c1ccccc1-c1ccccc12 | 9%
CC1(C)NNC(=S)NN1 | 23%
O=C([O-])c1ccccc1[I+]c1ccc(C2CCCCC2)cc1 | 0%
ClC1=C(Cl)C(Cl)(C(Cl)(Cl)Cl)C(Cl)=C1Cl | 99% (active)
Cn1nc(N)c2cccnc21 | 2%
CC(C)(C)c1ccc(-n2c3nc(=O)n(-c4ccccc4C(F)(F)F)c(=O)c-3cc3ccccc32)cc1 | 8%
C/C(=N\Nc1ccccn1)c1ccccn1 | 53%
COc1ccc2c(C)cc(N/N=C(\C)c3ccccn3)nc2c1 | 0%
CC([NH-])C(=O)O.[Cu+2].[NH-]C(Cc1cnc[nH]1)C(=O)O (stereo not drawn) | -5%
COc1ccc(C)cc1NC(=O)ON=C1CCCCC1 | 30%
Oc1c(N(Cc2ccccc2)Cc2ccccc2)ccc2cccnc12 | -8%
Cc1ccc2[nH]c3cc4ccncc4cc3c2c1 | 47%
Cc1ccc2nn(-c3ccc(O)cc3)nc2c1 | 28%
Oc1ccc2c(ccc3ccccc32)c1 | 4%
ClCc1ccc2ccc3ccc(CCl)nc3c2n1 | -7%
CC(=O)c1c(O)c2ccc(Cl)cc2[nH]c1=O | 71% (active)
O=C(c1ccc(Cl)cc1)c1ccc(OCCCOc2ccc(C(=O)c3ccc(Cl)cc3)cc2)cc1 | -14%
C=C1CC2(C[C@@H](c3ccccc3)O[C@@H](c3ccccc3)C2)OC1=O (stereo partly drawn) | 33%
